Measurements published in paper PMC7862700, “An all-to-all approach to the identification of sequence-specific readers for epigenetic DNA modifications on cytosine”.

Tests used:
Assay in all cases: DAPPL (digital affinity profiling via proximity ligation, sequencing); 10 mM Tris-HCl pH 7.5, 50 mM NaCl, 1 mM DTT, 4% glycerol, room temperature, 30 min; GST-TFs on glutathione beads, 16-mer random dsDNA library, 0.1% formaldehyde crosslink after washing; high values mean tight binding
Conditions in all cases: protein: recombinant; tags: N-terminal GST; dsDNA, one strand shown
ERF = target: T1, ERF (Homo sapiens, UniProt P50548 1-548)
T1 sequence: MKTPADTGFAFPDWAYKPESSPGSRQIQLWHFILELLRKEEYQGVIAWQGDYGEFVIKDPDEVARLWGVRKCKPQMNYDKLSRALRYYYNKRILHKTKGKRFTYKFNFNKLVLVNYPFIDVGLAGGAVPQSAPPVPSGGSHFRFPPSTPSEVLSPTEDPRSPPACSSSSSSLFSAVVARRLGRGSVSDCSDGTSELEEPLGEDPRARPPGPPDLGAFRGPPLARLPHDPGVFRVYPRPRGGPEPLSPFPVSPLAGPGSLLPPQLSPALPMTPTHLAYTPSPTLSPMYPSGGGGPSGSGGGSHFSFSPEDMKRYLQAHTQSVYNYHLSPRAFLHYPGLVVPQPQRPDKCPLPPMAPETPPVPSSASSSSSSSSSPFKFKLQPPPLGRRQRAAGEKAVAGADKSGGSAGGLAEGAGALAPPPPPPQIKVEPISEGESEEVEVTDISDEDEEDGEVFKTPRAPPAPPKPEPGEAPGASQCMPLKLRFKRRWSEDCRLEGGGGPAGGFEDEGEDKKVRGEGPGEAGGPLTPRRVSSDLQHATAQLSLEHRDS
Summary of the method: (§1)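 GST fusions of human transcription factors were expressed in yeast and captured with glutathione beads. Once given DNA barcodes and pooled alongside a tag-only sample, they were incubated for 30 min at room temperature with 200 nmole of a random double-stranded 16-mer DNA library in Tris/NaCl/DTT/glycerol buffer, then washed, crosslinked (0.1% formaldehyde), proximity-ligated, PCR-amplified and sequenced on an Illumina NextSeq500. The binding signal of each hexamer is its read frequency for a factor divided by its frequency for the tag-only sample.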

ETV3L = target: T2, ETV3L (Homo sapiens, UniProt Q6ZN32 1-361)
T2 sequence: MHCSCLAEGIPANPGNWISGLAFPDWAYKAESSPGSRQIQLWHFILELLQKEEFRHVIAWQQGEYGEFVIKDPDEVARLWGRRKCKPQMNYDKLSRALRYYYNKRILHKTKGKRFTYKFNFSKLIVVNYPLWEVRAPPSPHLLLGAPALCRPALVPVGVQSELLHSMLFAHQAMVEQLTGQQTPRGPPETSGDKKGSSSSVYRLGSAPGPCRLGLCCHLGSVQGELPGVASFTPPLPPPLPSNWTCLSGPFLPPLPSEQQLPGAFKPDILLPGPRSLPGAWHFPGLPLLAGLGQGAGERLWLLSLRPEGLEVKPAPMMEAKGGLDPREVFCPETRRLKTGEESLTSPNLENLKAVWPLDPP
Summary of the method: as §1

ETS2 = target: T3, ETS2 (Homo sapiens, UniProt P15036 1-469)
T3 sequence: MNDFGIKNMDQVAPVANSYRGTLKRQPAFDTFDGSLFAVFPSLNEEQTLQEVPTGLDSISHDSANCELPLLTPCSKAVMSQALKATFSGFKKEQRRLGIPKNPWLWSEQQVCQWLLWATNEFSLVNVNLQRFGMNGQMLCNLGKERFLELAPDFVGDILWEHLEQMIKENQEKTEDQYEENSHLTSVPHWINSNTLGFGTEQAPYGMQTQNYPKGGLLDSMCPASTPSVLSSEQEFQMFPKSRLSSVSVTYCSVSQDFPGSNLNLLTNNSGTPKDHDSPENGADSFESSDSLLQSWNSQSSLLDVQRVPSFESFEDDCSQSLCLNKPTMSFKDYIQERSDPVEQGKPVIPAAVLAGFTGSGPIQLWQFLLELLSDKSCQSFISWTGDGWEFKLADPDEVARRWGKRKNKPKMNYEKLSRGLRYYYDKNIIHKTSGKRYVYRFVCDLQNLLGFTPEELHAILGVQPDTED
Summary of the method: as §1

SPDEF = target: T4, SPDEF (Homo sapiens, UniProt O95238 1-335)
T4 sequence: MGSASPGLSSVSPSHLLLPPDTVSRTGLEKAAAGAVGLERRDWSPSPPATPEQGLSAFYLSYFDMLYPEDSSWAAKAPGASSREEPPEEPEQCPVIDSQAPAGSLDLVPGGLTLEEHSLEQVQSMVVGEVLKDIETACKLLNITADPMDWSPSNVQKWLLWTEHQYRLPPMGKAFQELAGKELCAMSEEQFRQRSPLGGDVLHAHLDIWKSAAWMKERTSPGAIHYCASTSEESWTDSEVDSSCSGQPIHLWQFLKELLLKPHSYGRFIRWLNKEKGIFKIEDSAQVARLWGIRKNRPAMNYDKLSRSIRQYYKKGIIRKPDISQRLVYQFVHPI
Summary of the method: as §1

ETV7 = target: T5, ETV7 (Homo sapiens, UniProt Q9Y603 1-341)
T5 sequence: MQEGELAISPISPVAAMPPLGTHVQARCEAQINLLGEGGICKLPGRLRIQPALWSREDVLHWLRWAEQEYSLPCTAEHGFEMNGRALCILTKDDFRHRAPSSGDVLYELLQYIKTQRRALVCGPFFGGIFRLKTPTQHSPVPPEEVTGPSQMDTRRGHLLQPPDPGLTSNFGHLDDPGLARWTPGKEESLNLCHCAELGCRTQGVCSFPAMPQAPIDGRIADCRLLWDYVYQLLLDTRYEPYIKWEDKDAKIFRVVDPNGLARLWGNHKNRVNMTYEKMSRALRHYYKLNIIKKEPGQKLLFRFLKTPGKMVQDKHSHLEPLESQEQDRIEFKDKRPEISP
Summary of the method: as §1

ELF5 = target: T6, ELF5 (Homo sapiens, UniProt Q9UKW6-2 1-255)
T6 sequence: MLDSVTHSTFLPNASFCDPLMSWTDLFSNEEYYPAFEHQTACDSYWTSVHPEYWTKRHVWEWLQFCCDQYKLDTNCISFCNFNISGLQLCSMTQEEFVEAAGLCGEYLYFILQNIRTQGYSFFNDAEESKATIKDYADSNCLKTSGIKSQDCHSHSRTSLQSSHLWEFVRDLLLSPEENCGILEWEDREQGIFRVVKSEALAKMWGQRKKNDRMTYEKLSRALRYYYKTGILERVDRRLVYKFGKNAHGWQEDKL
Summary of the method: as §1

ETV3 = target: T7, ETV3 (Homo sapiens, UniProt P41162-2 1-143)
T7 sequence: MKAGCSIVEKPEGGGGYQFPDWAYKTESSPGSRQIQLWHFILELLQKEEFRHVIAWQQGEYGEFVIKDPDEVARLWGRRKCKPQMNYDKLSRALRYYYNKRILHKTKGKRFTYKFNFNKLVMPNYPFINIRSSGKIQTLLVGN
Summary of the method: as §1

ETV6 = ETV6 (Homo sapiens, UniProt P41212 1-452)
Chain of ETV6 (P41212 whole entry): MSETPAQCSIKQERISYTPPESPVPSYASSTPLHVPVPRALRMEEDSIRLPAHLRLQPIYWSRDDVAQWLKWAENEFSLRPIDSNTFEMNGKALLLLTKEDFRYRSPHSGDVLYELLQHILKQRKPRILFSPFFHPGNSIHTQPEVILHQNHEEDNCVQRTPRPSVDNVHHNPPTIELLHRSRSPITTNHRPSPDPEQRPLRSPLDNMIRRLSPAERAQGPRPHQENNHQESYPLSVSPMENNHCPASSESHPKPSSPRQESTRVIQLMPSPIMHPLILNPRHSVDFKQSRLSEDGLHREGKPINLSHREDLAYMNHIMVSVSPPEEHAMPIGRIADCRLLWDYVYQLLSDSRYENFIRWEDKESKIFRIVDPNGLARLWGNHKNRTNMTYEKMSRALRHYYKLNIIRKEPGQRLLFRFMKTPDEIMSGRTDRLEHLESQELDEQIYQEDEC
Summary of the method: as §1

Sequence | binding signal (ERF) | binding signal (ETV3L) | binding signal (ETS2) | binding signal (SPDEF) | binding signal (ETV7) | binding signal (ELF5) | binding signal (ETV3) | binding signal (ETV6)
TTCTCC | 1.53 fold enrichment (6-mer frequency, TF over GST control) | 1.58 fold enrichment (6-mer frequency, TF over GST control) | 1.53 fold enrichment (6-mer frequency, TF over GST control) | 1.52 fold enrichment (6-mer frequency, TF over GST control) | 1.46 fold enrichment (6-mer frequency, TF over GST control) | 1.51 fold enrichment (6-mer frequency, TF over GST control) | 1.5 fold enrichment (6-mer frequency, TF over GST control) | 1.48 fold enrichment (6-mer frequency, TF over GST control)
TTCATT | 1.31 fold enrichment (6-mer frequency, TF over GST control) | 1.3 fold enrichment (6-mer frequency, TF over GST control) | 1.27 fold enrichment (6-mer frequency, TF over GST control) | 1.24 fold enrichment (6-mer frequency, TF over GST control) | 1.23 fold enrichment (6-mer frequency, TF over GST control) | 1.18 fold enrichment (6-mer frequency, TF over GST control) | 1.16 fold enrichment (6-mer frequency, TF over GST control) | 1.18 fold enrichment (6-mer frequency, TF over GST control)
ATCTAT | 1.12 fold enrichment (6-mer frequency, TF over GST control) | 1.07 fold enrichment (6-mer frequency, TF over GST control) | 1.15 fold enrichment (6-mer frequency, TF over GST control) | 1.17 fold enrichment (6-mer frequency, TF over GST control) | 1.18 fold enrichment (6-mer frequency, TF over GST control) | 1.05 fold enrichment (6-mer frequency, TF over GST control) | 1.12 fold enrichment (6-mer frequency, TF over GST control) | 1.14 fold enrichment (6-mer frequency, TF over GST control)
GAACTA | 1.25 fold enrichment (6-mer frequency, TF over GST control) | 1.27 fold enrichment (6-mer frequency, TF over GST control) | 1.33 fold enrichment (6-mer frequency, TF over GST control) | 1.31 fold enrichment (6-mer frequency, TF over GST control) | 1.3 fold enrichment (6-mer frequency, TF over GST control) | 1.36 fold enrichment (6-mer frequency, TF over GST control) | 1.34 fold enrichment (6-mer frequency, TF over GST control) | 1.36 fold enrichment (6-mer frequency, TF over GST control)
TGTTCT | 1.39 fold enrichment (6-mer frequency, TF over GST control) | 1.43 fold enrichment (6-mer frequency, TF over GST control) | 1.18 fold enrichment (6-mer frequency, TF over GST control) | 1.22 fold enrichment (6-mer frequency, TF over GST control) | 1.22 fold enrichment (6-mer frequency, TF over GST control) | 1.37 fold enrichment (6-mer frequency, TF over GST control) | 1.27 fold enrichment (6-mer frequency, TF over GST control) | 1.37 fold enrichment (6-mer frequency, TF over GST control)
ATGAAA | 1.21 fold enrichment (6-mer frequency, TF over GST control) | 1.16 fold enrichment (6-mer frequency, TF over GST control) | 1.15 fold enrichment (6-mer frequency, TF over GST control) | 1.06 fold enrichment (6-mer frequency, TF over GST control) | 1.07 fold enrichment (6-mer frequency, TF over GST control) | 1.13 fold enrichment (6-mer frequency, TF over GST control) | 1.1 fold enrichment (6-mer frequency, TF over GST control) | 1.1 fold enrichment (6-mer frequency, TF over GST control)
TTTTCA | 1.24 fold enrichment (6-mer frequency, TF over GST control) | 1.26 fold enrichment (6-mer frequency, TF over GST control) | 1.14 fold enrichment (6-mer frequency, TF over GST control) | 1.18 fold enrichment (6-mer frequency, TF over GST control) | 1.26 fold enrichment (6-mer frequency, TF over GST control) | 1.25 fold enrichment (6-mer frequency, TF over GST control) | 1.31 fold enrichment (6-mer frequency, TF over GST control) | 1.21 fold enrichment (6-mer frequency, TF over GST control)
TTCCGA | 1.5 fold enrichment (6-mer frequency, TF over GST control) | 1.48 fold enrichment (6-mer frequency, TF over GST control) | 1.67 fold enrichment (6-mer frequency, TF over GST control) | 1.47 fold enrichment (6-mer frequency, TF over GST control) | 1.64 fold enrichment (6-mer frequency, TF over GST control) | 1.78 fold enrichment (6-mer frequency, TF over GST control) | 1.68 fold enrichment (6-mer frequency, TF over GST control) | 1.85 fold enrichment (6-mer frequency, TF over GST control)
